# Compound activity as filed in PubChem BioAssay.
# Sampled rows, rich in hits. Any-hit rate of the full collection: about 13%.
# Pf growth 96h: P. falciparum growth inhibition at 96 hours. P. falciparum luciferase reporter growth, 96 h. 320,000 compounds, 6.9% hits. Potency, µM (doses to about 28.7 µM), for inactives: top-dose activity change, negative = inhibition, most hits filed as inhibitors; further: potency means the concentration at half of the fitted maximal effect
#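 Infected RBCs, 2% Hct / 0.05% parasitemia final; luciferase-reporter P. falciparum; cpd 96 h, 37 C, 5% CO2; luciferase detection reagent; luminescence.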
# HCV inh: inhibitors of hepatitis C virus infection; Huh7.5.1 HCVcc-Cre infection, luciferase reporter, 44 h; Potency, µM (doses to about 41.8 µM), for inactives: top-dose activity change, negative = inhibition, most hits filed as inhibitors; 340,000 compounds, 3.4% hits; further: potency means the concentration at half of the fitted maximal effect
#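 After 44 h co-culture of compound, cells and HCVcc-Cre (~0.5 moi), substrate is added for 15 min at room temperature and luciferase measured over 15 sec. Cells were seeded at 1,000/well and pre-cultured 4 h.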
# Pf growth 48h: P. falciparum growth inhibition at 48 hours (one generation); P. falciparum luciferase growth in erythrocytes, 48 h; Potency, µM (titrated, usually from 28.7 µM), for inactives: at the highest dose activity change, negative = inhibition, usual class: inhibitors; 310,000 compounds, 5.9% hits; AID 504832; further: potency means the concentration at half of the fitted maximal effect
#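 Firefly luciferase activity from engineered P. falciparum reports growth; inhibitors lower the luminescent signal. Cultures contained 2% hematocrit erythrocytes at 0.1% final parasitemia.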
# HCMV antiviral: inhibitors of human cytomegalovirus; activity change, negative = inhibition, % at 57.5 µM; 410,000 compounds, 4.5% hits; AID 1259415; HFF cells, HCMV-luciferase reporter, 72 h; hits give low values; in the data active means activity change below about -60%; inconclusive means no clear call, values can overlap the other calls; inactive means above about -39%
#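 HFF cells seeded 16 h at 37C, treated with compounds, infected with luciferase-reporter HCMV at MOI 1 PFU/cell; luciferase read at 72 h post infection, normalized to buffer-only and Salinomycin controls.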
# * = called active by the depositor; ? = inconclusive; . = no result given; ! = not active in a repeat; [ ] = remark or other dose. Unless noted, the call rests on the fitted dose curve; in most records, active means well fitted inhibition curve with a large enough effect; inconclusive means small, poorly fitted or top-dose-only effect, or another doubt; inactive means no such curve, though single readings can be large or run the other way. On the % scale 0 is the no-effect control and ±100 the full control effect.
SMILES,Pf growth 96h,HCV inh,Pf growth 48h,HCMV antiviral
Cc1cc(C)n(-c2nc3ccccc3c(=O)n2OCc2ccc(F)cc2)n1,8.3µM*,-10%,?,38
COc1ccc(N2CC(C)Cn3c2nc2c3c(=O)n(Cc3ccc(C)cc3)c(=O)n2C)c(OC)c1 (stereo unspecified),?,?,4.7µM*,-18
COC(=O)c1ccc(C2c3[nH]c4ccccc4c3C[C@H]3C(=O)N(C4CCN(Cc5ccccc5)CC4)CC(=O)N23)cc1 (stereo partly specified),3.3µM*,10µM*,4.7µM*,-1
Cc1cccc(OCC(=O)N2CCN(C(=O)c3ccc([N+](=O)[O-])cc3)CC2)c1,-7%,-7%,8%,-61*
Cc1ccc(CNC(=O)c2cccnc2)cc1,.,20%,.,24
Cc1ccccc1CN1[C@@H](C)[C@H](c2ccccc2)Oc2cccc(NCC(C)C)c2S1(=O)=O,.,.,.,-33
Cc1ccc(-n2c(SCC(=O)Nc3cc(C)on3)nc3c([nH]c4ccccc43)c2=O)cc1,?,?,?,-70*
CCOC(=O)c1cc(CC)sc1NC(=O)c1cc(OCC)c(OCC)c(OCC)c1,5.9µM*,2.8µM*,8.3µM*,-1
CC(C)n1c(SCC(=O)Nc2ccccc2N2CCOCC2)nc2c1c(=O)n(C)c(=O)n2C,-23%,?,?,18
CC(OC(=O)C(C)Oc1ccccc1)C(=O)Nc1ccc(S(=O)(=O)N2CCCCC2)cc1 (stereo unspecified),?,-1%,-30%,?
CCOC(=O)c1c(C)n(C)c2ccc(OC(C)C(=O)OC)cc12 (stereo unspecified),.,?,-5%,45
CCn1c(SCC(=O)Nc2ccc(-c3nc4ccc(C)cc4s3)cc2)nnc1-c1ccccc1,13µM*,-10%[0.335 µM],214%,.
COc1ccc(-n2nc(C(=O)NCC(=O)N3CC(C)CC(C)C3)c3ccccc3c2=O)cc1OC (stereo unspecified),1.7µM*,0%,5.9µM*,-17
C/C(=N\NC(=O)c1nnn(-c2nonc2N)c1CN(C)c1ccccc1)c1ccccn1,5.2µM*,4.5µM*,13µM*,.
CN(C)S(=O)(=O)N1CCC(n2cnc3cccnc32)CC1,.,.,.,9
O=C(CN1C(=O)COc2ccc(S(=O)(=O)N3CCCC3)cc21)NCCc1ccc(Cl)cc1,.,.,.,-73*
Cc1cc(C(=O)CS(=O)(=O)c2ccc(Cl)cc2)cc(C)c1O,15%,11µM*,-16%,18
COc1ccccc1CC(=O)Nc1nc(-c2ccc(F)c(F)c2)cs1,?,10µM*,?,-20
CCc1cccc(NC(=O)COC(=O)c2cc([N+](=O)[O-])ccc2N2CCOCC2)c1,8%,10µM*,?,-4
CC(=O)c1cccc(NC(=O)CSc2nc3ccccc3nc2Cc2ccc(F)cc2)c1,.,.,.,-6
COc1ccc2cc1Oc1ccc(cc1)CC1c3c(cc(OC)c4c3Oc3cc5c(cc3O4)CCNC5C2)CCN1C (stereo unspecified),0.33µM*,?,0.52µM*,.
COC(=O)c1cc(OC)c(OC)cc1NCC(=O)Nc1ccc(C)cc1,9%,2%,-10%,-8
CCS(=O)(=O)N1CCC(C(=O)NCCc2ccc(C)cc2)CC1,?,6%,4%,64
CCOC(=O)c1c(S(=O)(=O)N2CCC(C(=O)Nc3cccc(C#N)c3)CC2)c(C)n(C)c1C,.,.,.,-18
CN1CC(=O)N2C(Cc3c([nH]c4ccccc34)[C@H]2c2ccc3c(c2)OCO3)C1=O (stereo partly specified),?,.,-6%,.
SMILES,Pf growth 96h,HCV inh,Pf growth 48h,HCMV antiviral
COc1ccc(C(=O)Nc2ccc3c(c2)N(C2CCCC2)C(=O)c2ccccc2S3)cc1OC,.,.,.,-70*
O=C(NCC(=O)N1CCN(S(=O)(=O)c2ccc3c(c2)OCCO3)CC1)c1ccccc1F,.,2%,.,11
Cc1c(Br)cccc1NC(=O)C1(C)CCN1Cc1ccccc1OC(F)F (stereo unspecified),.,.,.,2
COc1ccc(OC)c(C2NC(=O)NC(C)=C2C(=O)Nc2cc(C)cc(C)c2)c1 (stereo unspecified),.,.,.,53
COc1ccc(CCNC(=O)C2(c3cccs3)CCOCC2)cc1OC,.,.,.,-4
O=C1N/C(=N/NC(=O)c2cccc3ccccc23)S/C1=C\c1ccccc1OCc1ccccc1,?,-15%,0%,29
Cc1ccnc(Sc2ccc([N+](=O)[O-])cn2)n1,13µM*,21%,?,-96*
COc1cnc(-c2ccccn2)nc1Sc1ccc(Cl)cc1,1.7µM*,?,2.3µM*,-14
CCc1cc2c(cc3c(=O)n(CC(=O)N4CCC(C)CC4)nc(CC)n32)s1,.,.,.,-38
CCN1CCN(C(=O)c2ccc3c(c2)N(Cc2ccc(F)cc2)C(=O)c2ccccc2S3(=O)=O)CC1,.,.,.,-12
COc1ccccc1Nc1nc(NCc2ccco2)c2ccccc2n1,?,?,?,-99*
Cc1onc(-c2ccccc2)c1C(=O)OCC(=O)Nc1ccc(OC(F)(F)F)cc1,10%,11µM*,?,-24
Cc1ccc(OCCCn2c(-c3ccc(Cl)cc3)nc3ccccc3c2=O)cc1C,.,.,.,18
COc1ccc2[nH]c(=O)c(CN(CCO)S(=O)(=O)c3ccc(C)cc3)cc2c1,7%,-17%,8%,-30
COc1cccc(NC(=S)N(Cc2ccccn2)Cc2ccccc2Cl)c1,62%,?,?,-60*
CCOC(=O)N1CCC(N2CC34C=CC(O3)C(C(=O)Nc3ccc(F)cc3)C4C2=O)CC1 (stereo unspecified),15µM*,24%,.,.
C[C@]12CCCC3=CC(=O)C=C[C@@]31Oc1ccccc1C(=O)C2,.,.,.,6
Cn1cncc1C#Cc1c(-c2ccc(S(C)(=O)=O)cc2)sc2ccccc12,.,4%,.,-29
Cc1ccc(OC(=O)CCC(=O)Nc2ccc(S(=O)(=O)Nc3cc(C)on3)cc2)cc1,22%,6%,-12%,25
Cc1ccccc1Cn1c(=O)n(CCc2ccccc2)c(=O)c2sc3ccccc3c21,.,.,.,17
COC(=O)C1=C(C)N(Cc2cccc(C(F)(F)F)c2)C(=NCc2ccccc2C(F)(F)F)NC1c1cccc(F)c1 (stereo unspecified),.,.,.,-78*
COc1ccccc1CC(=O)Nc1cccc(C(=O)NN2C(=O)c3ccccc3C2=O)c1,9.3µM*,17%,-2%,47
COCCC(=O)NC12CC3CC(CC(C3)C1)C2,.,0%,3%,11
CCNC(=O)c1ccccc1NC(=O)c1cccc(S(=O)(=O)N2CCC(C)CC2)c1,49%,10µM*,?,?
O=[N+]([O-])c1ccccc1S(=O)(=O)N1CCCCC1,0%,9%,25%,-21
SMILES,Pf growth 96h,HCV inh,Pf growth 48h,HCMV antiviral
Cc1ccc(CN(C(=O)COc2cc(C)c(Cl)c(C)c2)c2ccccn2)o1,.,.,.,4
COc1cc(OC)cc(C(=O)NCc2cccnc2)c1,.,-10%,-1%,-25
N#CCC(=O)Nc1sc2c(c1C(N)=O)CCCC2,2%,-4%,-9%,-62*
CCC(Sc1nc2ccccc2c2nc(CCc3c(C)n[nH]c3C)nn12)C(=O)Nc1ccccc1F (stereo unspecified),.,.,.,-2
CCN(C(=O)c1ccc2c(Cl)c3c(nc2c1)CCC3)c1ccc(C)c(C)c1,10µM*,?,?,-7
CC(=O)Nc1ccc(OC(=O)c2cccnc2)cc1,1.2µM*,10%,?,34
